Values without a mark were called inactive. No rule for the calls is given here.
Test: inhibitors of hydroxyurea-induced Chk1 phosphorylation, primary screen, imaging, HeLa, phospho-Chk1 antibody, percent positive cells (AID 1186)
Conditions: hydroxyurea-induced phospho-Chk1 immunofluorescence imaging, higher = more signal

SMILES	z-score
COc1ccccc1CN1C(=O)c2ccccc2[C@@]2(Cc3ccccc3N(C3CC3)C2=O)[C@@H]1c1ccc(CO)cc1	0.315
COC(=O)C(CC#Cc1ccc2c(c1)[C@]1(C(=O)N2)[C@H](c2ccc(OCCO)cc2)N2[C@H](c3ccccc3)[C@H](c3ccccc3)OC(=O)[C@H]2[C@@H]1C(=O)O)C(=O)OC	0.0445
CC(C)CCC[C@@H](C)[C@H]1CC[C@@]2(C)C3=C(CC[C@]12C)[C@@]1(C)CC[C@H](OC(=O)C(C)(C)C)C(C)(C)C1CC3 (stereo partly drawn)	-1.13
COCCCNC(=O)[C@@]1(C)c2ccccc2C(=O)N(c2ccc(C)cn2)[C@H]1c1ccc(CO)cc1	0.228
O=C1O[C@@H](c2ccccc2)[C@@H](c2ccccc2)N2[C@@H](c3ccc(O)cc3)[C@]3(C(=O)Nc4ccc(C#CC5(O)CCCCCC5)cc43)[C@@H](C(=O)N3CCN(c4ncccn4)CC3)[C@H]12	-0.206
COC(=O)C(CC#Cc1ccc2c(c1)[C@]1(C(=O)N2)[C@H](c2ccc(O)cc2)N2[C@H](c3ccccc3)[C@H](c3ccccc3)OC(=O)[C@H]2[C@@H]1C(=O)O)C(=O)OC	0.223
C=CC[C@@]1(C(=O)NCCN2CCOCC2)N=C(c2ccc(OCCCO)cc2)O[C@@H]1c1ccccc1	0.426
NC(=O)[C@H]1[C@@H]2C(=O)O[C@@H](c3ccccc3)[C@@H](c3ccccc3)N2[C@@H](c2ccc(O)cc2)[C@]12C(=O)Nc1ccc(C#CC3(O)CCCCCC3)cc12	0.526

Source: PubChem BioAssay
